# Measurements reported in PubChem BioAssay (Tox21).
# Values without a mark were called inactive. Records with an inconclusive call do not appear. Where a call stands in place of a potency, no number is given. Calls of active or inactive are those of the source. Unless noted, the call rests on the fitted dose curve; in most records, active means well fitted curve in the direction sought with a large enough effect in the repeat runs; inconclusive means weak or mixed curves; inactive means no such curve, though single readings can be large; an effect the other way counts as inactive or inconclusive.
# What was measured:
# [1] = qHTS assay to identify small molecule agonists of the hypoxia (HIF-1) signaling pathway - cell viability counter screen (AID 1224844; calls by dose curve; further: nearly all actives have a fitted effect of over 50% in size)
# How it was run: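 HRE-bla ME-180; 0.5% dFBS; cpd 17 h, 37C, 5% CO2; CellTiter-Glo lum., 30 min RT, post-FRET read, same wells.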
# [2] = qHTS assay to identify small molecule agonists of H2AX (AID 1224845; active means well fitted activation curve with a large enough effect in the signal ratio in the repeat runs, not every such curve was filed as active; the % refers to the signal ratio)
# How it was run: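 Wild-type CHO-K1 cells plated overnight, then exposed 3 hr at 37C to compounds at 15 concentrations (0.76% DMSO). Lysed, then HTRF anti-pH2AX(S139)-cryptate/anti-H2AX-d2 detection after 24 hr at room temperature; emissions 665 and 620 nm.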
# [3] = qHTS assay to identify small molecule agonists of the hypoxia (HIF-1) signaling pathway (AID 1224846; active means well fitted activation curve with a large enough effect in the signal ratio in the repeat runs, not every such curve was filed as active; the % refers to the signal ratio)
# How it was run: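 Reporter induction in HRE-bla ME-180 cells is taken as agonism: cells sit 5 hrs after plating, receive compounds or DMSO only, incubate 17 hrs at 37C under 5% CO2, and are loaded with CCF4-AM for beta-lactamase FRET measurement.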
# [4] = qHTS assay to identify small molecule agonists of H2AX - cell viability counter screen (AID 1224847; calls by dose curve; further: top concentration of the series differs between compounds; nearly all actives have a fitted effect of over 30% in size)
# How it was run: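 Cells plated first: CHO-K1, 1000 per well in 10% FBS medium, incubated overnight at 37C. Then 15-point compound titration added (final DMSO 0.76%) for 3 hr. Finally CellTiter-Glo added and luminescence read.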
# [5] = qHTS assay to identify small molecule antagonists of the estrogen related receptor (ERR) signaling pathway from Tox21 library (AID 1224848); further: nearly all actives have a fitted effect of over 50% in size
# How it was run: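 First, 2,000 ERR cells per well were plated and held 6 h at 37 C/5% CO2. Next, compounds in DMSO were pinned in and left 18 h at 37 C. Finally, ONE-Glo was added and luminescence read after 30 min at room temperature.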
# [6] = qHTS assay to identify small molecule agonists of the estrogen related receptor (ERR) signaling pathway from Tox21 library (AID 1224849; calls by dose curve; further: nearly all actives have a fitted effect of over 15% in size); conditions: ERR reporter cell line, ONE-Glo luciferase, 18 h; at 92.4 µM (top of the series) unless noted
# How it was run: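 Tox21 compounds tested for ERR agonism in an NTP reporter cell line: 18 h treatment at 37 C, then ONE-Glo luminescence.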
# [7] = qHTS RealTime-Glo MT Cell Viability Assay in HepG2 cells - 24 hour (AID 1224867); further: nearly all actives have a fitted effect of over 50% in size
# How it was run: (§1)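 Compound treatment began 5 h after plating HepG2 cells (600/well) with NanoLuc luciferase and prosubstrate. Plates stayed at 37 C for 40 h; luminescence was captured at six time points, 0 h through 40 h.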
# [8] = qHTS RealTime-Glo MT Cell Viability Assay in HEK293 cells - 32 hour (AID 1224868); further: nearly all actives have a fitted effect of over 50% in size; further: potency means the concentration at half of the fitted maximal effect
# How it was run: (§2)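 Quantitative high-throughput screen of the Tox21 10K library in HEK293: cells and RealTime-Glo reagents plated together, compound added at 5 h, luminescence monitored through 40 h at 37 C.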
# [9] = A CellTox Green Cytotoxicity Assay to monitor cytotoxicity in HEK293 cells - 0 hour (AID 1224869); further: nearly all actives have a fitted effect of over 50% in size
# How it was run: (§3)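 Tox21 screen in HEK293: membrane-impermeant cyanine dye fluoresces on binding dead-cell DNA; compound pinned 5 h post-seeding, plates held at 37 C, signal read repeatedly through 40 h.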
# [10] = qHTS RealTime-Glo MT Cell Viability Assay in HepG2 cells - 40 hour (AID 1224870); further: nearly all actives have a fitted effect of over 50% in size
# How it was run: (§4)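 HepG2 cells mixed with RealTime-Glo MT reagents (NanoLuc plus cell-permeant prosubstrate) were seeded at 600 cells/well, incubated 5 h at 37 C/5% CO2, then pinned with compounds in DMSO; nonlytic luminescence tracked viability during 40 h treatment.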
# [11] = A CellTox Green Cytotoxicity Assay to monitor cytotoxicity in HEK293 cells - 40 hour (AID 1224871); further: nearly all actives have a fitted effect of over 45% in size
# How it was run: as §3
# [12] = qHTS RealTime-Glo MT Cell Viability Assay in HEK293 cells - 16 hour (AID 1224872); further: nearly all actives have a fitted effect of over 50% in size; further: potency means the concentration at half of the fitted maximal effect
# How it was run: as §2
# [13] = qHTS RealTime-Glo MT Cell Viability Assay in HepG2 cells - 8 hour (AID 1224873); further: nearly all actives have a fitted effect of over 55% in size
# How it was run: as §4
# [14] = qHTS RealTime-Glo MT Cell Viability Assay in HEK293 cells - 40 hour (AID 1224874); conditions: RealTime-Glo luminescence; max response: hits give low values; further: nearly all actives have a fitted effect of over 50% in size; further: potency means the concentration at half of the fitted maximal effect
# How it was run: (§5)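 HEK293 + NanoLuc + prosubstrate, 600 cells/well; 5 h, 37 C/5% CO2; compound 23 nL in DMSO by pintool; 37 C; luminescence read at 0, 8, 16, 24, 32 and 40 h time points.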
# [15] = A CellTox Green Cytotoxicity Assay to monitor cytotoxicity in HEK293 cells - 24 hour (AID 1224875); further: nearly all actives have a fitted effect of over 45% in size
# How it was run: as §3
# [16] = A CellTox Green Cytotoxicity Assay to monitor cytotoxicity in HepG2 cells - 16 hour (AID 1224876); further: nearly all actives have a fitted effect of over 45% in size
# How it was run: (§6)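 Measurements at 0, 8, 16, 24, 32 and 40 h of treatment captured CellTox Green fluorescence in HepG2 cells that had been co-plated with reagent and preincubated 5 h at 37 C/5% CO2.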
# [17] = qHTS RealTime-Glo MT Cell Viability Assay in HepG2 cells - 32 hour (AID 1224877); further: nearly all actives have a fitted effect of over 55% in size
# How it was run: as §1
# [18] = A CellTox Green Cytotoxicity Assay to monitor cytotoxicity in HepG2 cells - 24 hour (AID 1224878); further: nearly all actives have a fitted effect of over 45% in size
# How it was run: as §6
# [19] = A CellTox Green Cytotoxicity Assay to monitor cytotoxicity in HepG2 cells - 40 hour (AID 1224879); further: nearly all actives have a fitted effect of over 40% in size
# How it was run: as §6
# [20] = qHTS RealTime-Glo MT Cell Viability Assay in HEK293 cells - 0 hour (AID 1224880)
# How it was run: as §5
compound,measurement,setting,value
Cc1ccc(CCl)cc1,Potency,[1],inactive
same,Potency,[2],inactive
same,outcome,[3],inactive
same,Potency,[4],inactive
same,Potency,[5],inactive
same,"activity change, positive = activation",[6],-1.8%
same,Potency,[7],inactive
same,Potency,[8],inactive
same,Potency,[9],inactive
same,Potency,[10],inactive
same,Potency,[11],inactive
same,Potency,[12],inactive
same,Potency,[13],inactive
same,max response,[14],2.72%
same,Potency,[15],inactive
same,Potency,[16],inactive
same,Potency,[17],inactive
same,Potency,[18],inactive
same,Potency,[19],inactive
same,Potency,[20],inactive
CCOCCOC(C)=O,Potency,[1],inactive
same,Potency,[2],inactive
same,outcome,[3],inactive
same,Potency,[4],inactive
same,Potency,[5],inactive
same,Potency,[7],inactive
same,Potency,[8],inactive
same,Potency,[9],inactive
same,Potency,[10],inactive
same,Potency,[11],inactive
same,Potency,[12],inactive
same,Potency,[13],inactive
same,max response,[14],4.22%
same,Potency,[15],inactive
same,Potency,[16],inactive
same,Potency,[17],inactive
same,Potency,[19],inactive
same,Potency,[20],inactive
Oc1ccc(I)cc1,Potency,[1],inactive
same,Potency,[2],inactive
same,outcome,[3],inactive
same,Potency,[4],inactive
same,Potency,[7],inactive
same,Potency,[8],inactive
same,Potency,[9],inactive
same,Potency,[10],inactive
same,Potency,[11],inactive
same,Potency,[12],inactive
same,Potency,[13],inactive
same,max response,[14],-9.46%
same,Potency,[15],inactive
same,Potency,[16],inactive
same,Potency,[17],inactive
same,Potency,[18],inactive
same,Potency,[19],inactive
ClCCN1CCOCC1,Potency,[1],inactive
same,Potency,[2],inactive
same,outcome,[3],inactive
same,Potency,[4],inactive
same,Potency,[5],inactive
same,"activity change, positive = activation",[6],-2.74%
same,Potency,[7],inactive
same,Potency,[9],inactive
same,Potency,[10],inactive
same,Potency,[11],inactive
same,Potency,[12],inactive
same,max response,[14],-16.3%
same,Potency,[15],inactive
same,Potency,[16],inactive
same,Potency,[17],inactive
same,Potency,[18],inactive
same,Potency,[19],inactive
same,Potency,[20],inactive
C=CCOC(N)=O,Potency,[1],inactive
same,Potency,[2],inactive
same,outcome,[3],inactive
same,Potency,[4],inactive
same,Potency,[5],inactive
same,"activity change, positive = activation",[6],2.68%
same,Potency,[7],inactive
same,Potency,[8],inactive
same,Potency,[9],inactive
same,Potency,[10],inactive
same,Potency,[11],inactive
same,Potency,[12],inactive
same,Potency,[13],inactive
same,max response,[14],0.832%
same,Potency,[15],inactive
same,Potency,[17],inactive
same,Potency,[18],inactive
same,Potency,[19],inactive
BrCC(Br)c1ccccc1 (stereo not drawn),Potency,[1],inactive
same,Potency,[2],inactive
same,outcome,[3],inactive
same,Potency,[4],inactive
same,Potency,[7],inactive
same,Potency,[8],inactive
same,Potency,[9],inactive
same,Potency,[10],inactive
same,Potency,[11],inactive
same,Potency,[12],inactive
same,Potency,[13],inactive
same,max response,[14],1.25%
same,Potency,[15],inactive
same,Potency,[16],inactive
same,Potency,[17],inactive
same,Potency,[18],inactive
same,Potency,[19],inactive
same,Potency,[20],inactive
Clc1ccc(-c2ccccc2)cc1,Potency,[1],inactive
same,Potency,[2],inactive
same,outcome,[3],inactive
same,Potency,[4],inactive
same,Potency,[5],inactive
same,"activity change, positive = activation",[6],3.89%
same,Potency,[7],inactive
same,Potency,[8],inactive
same,Potency,[9],inactive
same,Potency,[10],inactive
same,Potency,[12],inactive
same,Potency,[13],inactive
same,max response,[14],-16.9%
same,Potency,[15],inactive
same,Potency,[16],inactive
same,Potency,[17],inactive
same,Potency,[18],inactive
same,Potency,[19],inactive
same,Potency,[20],inactive
CC(C)CBr,Potency,[1],inactive
same,Potency,[2],inactive
same,outcome,[3],inactive
same,Potency,[4],inactive
same,Potency,[5],inactive
same,"activity change, positive = activation",[6],2.25%
same,Potency,[7],inactive
same,Potency,[8],inactive
same,Potency,[10],inactive
same,Potency,[11],inactive
same,Potency,[12],inactive
same,Potency,[13],inactive
same,max response,[14],0.766%
same,Potency,[15],inactive
same,Potency,[17],inactive
same,Potency,[18],inactive
same,Potency,[19],inactive
same,Potency,[20],inactive
COc1ccc([N+](=O)[O-])cc1O,Potency,[1],inactive
same,Potency,[2],inactive
same,outcome,[3],inactive
same,Potency,[4],inactive
same,Potency,[7],inactive
same,Potency,[8],inactive
same,Potency,[9],inactive
same,Potency,[10],inactive
same,Potency,[11],inactive
same,Potency,[12],inactive
same,Potency,[13],inactive
same,max response,[14],1.5%
same,Potency,[15],inactive
same,Potency,[16],inactive
same,Potency,[17],inactive
same,Potency,[18],inactive
same,Potency,[19],inactive
same,Potency,[20],inactive
CC(C)CC(C)N (stereo not drawn),Potency,[1],inactive
same,Potency,[2],inactive
same,outcome,[3],inactive
same,Potency,[4],inactive
same,Potency,[5],inactive
same,"activity change, positive = activation",[6],0.671%
same,Potency,[7],inactive
same,Potency,[8],inactive
same,Potency,[9],inactive
same,Potency,[11],inactive
same,Potency,[12],inactive
same,Potency,[13],inactive
same,max response,[14],4.09%
same,Potency,[15],inactive
same,Potency,[16],inactive
same,Potency,[17],inactive
same,Potency,[18],inactive
same,Potency,[19],inactive
same,Potency,[20],inactive
CCc1cc(C)cc(CC)c1-c1c(OC(=O)C(C)(C)C)n2n(c1=O)CCOCC2,Potency,[1],inactive
same,Potency,[2],inactive
same,outcome,[3],inactive
same,Potency,[4],inactive
same,Potency,[5],inactive
same,"activity change, positive = activation",[6],-10%
same,Potency,[7],inactive
same,Potency,[8],inactive
same,Potency,[9],inactive
same,Potency,[10],inactive
same,Potency,[11],inactive
same,Potency,[12],inactive
same,max response,[14],-25.1%
same,Potency,[15],inactive
same,Potency,[16],inactive
same,Potency,[17],inactive
same,Potency,[19],inactive
same,Potency,[20],inactive
C[As+](C)(C)CC(=O)[O-],Potency,[1],inactive
same,Potency,[2],inactive
same,outcome,[3],inactive
same,Potency,[4],inactive
same,Potency,[5],inactive
same,"activity change, positive = activation",[6],5.87%
same,Potency,[7],inactive
same,Potency,[8],inactive
same,Potency,[9],inactive
same,Potency,[10],inactive
same,Potency,[11],inactive
same,Potency,[12],inactive
same,Potency,[13],inactive
same,max response,[14],-9.67%
same,Potency,[15],inactive
same,Potency,[16],inactive
same,Potency,[17],inactive
same,Potency,[18],inactive
same,Potency,[19],inactive
O=[N+]([O-])c1ccc(Oc2ccc(C(F)(F)F)cc2[N+](=O)[O-])cc1,Potency,[1],inactive
same,Potency,[2],inactive
same,outcome,[3],inactive
same,Potency,[4],inactive
same,"activity change, positive = activation",[6],-23.5%
same,Potency,[7],inactive
same,Potency,[8],19.5 µM (active)
same,Potency,[9],inactive
same,Potency,[10],inactive
same,Potency,[11],inactive
same,Potency,[12],19.5 µM (active)
same,Potency,[14],17.4 µM (active)
same,Potency,[15],inactive
same,Potency,[16],inactive
same,Potency,[17],inactive
same,Potency,[18],inactive
same,Potency,[19],inactive
same,Potency,[20],inactive
